Each structure is given as a SMILES string. Whole data set: some 1,100 compounds, median “Renilla luciferase signal (cell health) relative to plate median” near 0.97, cut for the highest 2% near 1.6. The full list was thinned out, with the highest values kept by preference.

The subject of the test is HEK293T (UBE3A T485A transfected, BAR Wnt reporter). The test is described as follows: Renilla luciferase signal (cell health) relative to plate median (fold (linear ratio)); higher = higher Renilla signal. As to conditions: 24 h. A digest of the protocol: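 Using Fugene 6, HEK293T cells in white 384-well plates (4500 cells/well; DMEM, 10% FBS, 37°C, 5% CO2) were transfected with a BAR firefly luciferase Wnt reporter, TK-Renilla and an expression plasmid. After four hours, robots dosed the chemicals at 0.01–100 uM, and a Dual-Glo luciferase readout followed 24 h later. Per-plate median-centred firefly/Renilla ratios gave Wnt activity, while per-plate median-centred raw Renilla signals gave cell health. Four biological replicates were averaged.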

Take `O=[N+]([O-])c1ccc(O)c([N+](=O)[O-])c1` [2,4-Dinitrophenol]: the Renilla luciferase signal was found to be 1.15 (concentration: 0.1 uM), 1.11 (concentration: 1 uM), 0.966 (concentration: 10 uM) and 0.305 (concentration: 100 uM).
As to `c1ccc(OP(Oc2ccccc2)Oc2ccccc2)cc1` [Triphenyl phosphite], the Renilla luciferase signal came out at 1.06 (concentration: 0.1 uM), 1.18 (concentration: 1 uM), 1.24 (concentration: 10 uM) and 1.16 (concentration: 100 uM).
The matching figures for `C=CC(=O)OCCCCCC(C)C` [Isooctyl acrylate]: 0.895, 0.841, 0.931 and 1.07.
The matching figures for `ClC1=C(Cl)C2(Cl)C3C4CC(C5OC45)C3C1(Cl)C2(Cl)Cl` (stereo not given) [Dieldrin]: 1.01, 0.977, 1.07 and 0.829.
Consider `ClC1=C(Cl)C2(Cl)C3C4CC(C5OC45)C3C1(Cl)C2(Cl)Cl` (stereo not given) [Endrin], for which the Renilla luciferase signal (concentration: 0.1 uM) turned out to be 0.878, the Renilla luciferase signal (concentration: 1 uM) worked out at 0.941, the Renilla luciferase signal (concentration: 10 uM) came out at 0.842 and the Renilla luciferase signal (concentration: 100 uM) was found to be 0.349.
The matching figures for `CCC[CH2][Sn]([Cl])([CH2]CCC)[CH2]CCC` [Tributyltin chloride]: 0.598, 0.574, 0.235 and 0.0217.
For the compound `CCCCOC(=O)c1ccccc1C(=O)OCCCC` [Dibutyl phthalate], the Renilla luciferase signal reads like this: (concentration: 0.01 uM) 1.02; (concentration: 0.1 uM) 1.04; (concentration: 1 uM) 1.02; (concentration: 10 uM) 1.03; (concentration: 100 uM) 0.11.
Turning to `CNC(=S)[S-].O.O.O.[Na+]` [Metam-sodium hydrate], the Renilla luciferase signal (concentration: 0.01 uM) was 1.32; the Renilla luciferase signal (concentration: 0.1 uM) is 1.02; the Renilla luciferase signal (concentration: 1 uM) was found to be 1.07; the Renilla luciferase signal (concentration: 10 uM) is 1.06; the Renilla luciferase signal (concentration: 100 uM) was found to be 1.67.
The corresponding values for `CN(C)C(=O)Nc1cccc(C(F)(F)F)c1` [Fluometuron] are 1.01, 0.858, 0.955, 0.915 and 1.74.
The matching figures for `CSC1=N[C@@](C)(c2ccccc2)C(=O)N1Nc1ccccc1` [Fenamidone]: 0.641, 0.774, 0.785, 0.525 and 0.165.
The matching figures for `CCCCOCN(C(=O)CCl)c1c(CC)cccc1CC` [Butachlor]: 0.877, 0.813, 0.902, 0.865 and 0.895.
Consider `O=c1n(Cl)c(=O)n(Cl)c(=O)n1Cl` [Symclosene], for which the Renilla luciferase signal is 1.05 (concentration: 0.01 uM); 0.995 (concentration: 0.1 uM); 0.923 (concentration: 1 uM); 1.18 (concentration: 10 uM); 1.88 (concentration: 100 uM).
Consider `CC(C)CCCCCCCOC(=O)c1ccccc1C(=O)OCCCCCCCC(C)C`, for which the Renilla luciferase signal (concentration: 0.1 uM) was 1.21, the Renilla luciferase signal (concentration: 1 uM) worked out at 1.01, the Renilla luciferase signal (concentration: 10 uM) is 1.1 and the Renilla luciferase signal (concentration: 100 uM) turned out to be 1.26.
In the case of `CCC(CC)Nc1c([N+](=O)[O-])cc(C)c(C)c1[N+](=O)[O-]` [Pendimethalin], the Renilla luciferase signal by setting is: (concentration: 0.01 uM) 0.981; (concentration: 0.1 uM) 0.996; (concentration: 1 uM) 0.843; (concentration: 10 uM) 1.02; (concentration: 100 uM) 0.801.
On to `O=C(O)C(Cl)(Cl)Cl` [Trichloroacetic acid], for which the Renilla luciferase signal by setting is: (concentration: 0.1 uM) 0.932; (concentration: 1 uM) 1.09; (concentration: 10 uM) 1.11; (concentration: 100 uM) 1.35.
The corresponding values for `CN(C)C(=S)[S-].[Na+]` [Sodium dimethyldithiocarbamate] are 0.974, 1.07, 0.874 and 1.06.
For `CCCCC(CC)COC(=O)c1ccccc1C(=O)OCC(CC)CCCC` (stereo not given) [Di(2-ethylhexyl) phthalate], the Renilla luciferase signal turned out to be 1.26 (concentration: 0.01 uM); 1.13 (concentration: 0.1 uM); 1.01 (concentration: 1 uM); 1.11 (concentration: 10 uM); 0.496 (concentration: 100 uM).
`CCOC(=O)C(Cl)Cc1cc(-n2nc(C)n(C(F)F)c2=O)c(F)cc1Cl` (stereo not drawn) [Carfentrazone-ethyl]: the Renilla luciferase signal is, setting by setting: (concentration: 0.01 uM) 0.995; (concentration: 0.1 uM) 1.11; (concentration: 1 uM) 0.895; (concentration: 10 uM) 0.956; (concentration: 100 uM) 1.9.
As to `COc1nn(CSP(=S)(OC)OC)c(=O)s1` [Methidathion], the Renilla luciferase signal (concentration: 0.01 uM) is 0.805; the Renilla luciferase signal (concentration: 0.1 uM) amounted to 0.65; the Renilla luciferase signal (concentration: 1 uM) amounted to 0.845; the Renilla luciferase signal (concentration: 10 uM) worked out at 0.715; the Renilla luciferase signal (concentration: 100 uM) is 0.562.
The corresponding values for `Fc1ccc(Oc2ccnc3cc(Cl)cc(Cl)c23)cc1` [Quinoxyfen] are 0.918, 0.865, 0.93, 1.03 and 0.994.
With `Cc1nn(-c2cc(NS(C)(=O)=O)c(Cl)cc2Cl)c(=O)n1C(F)F` [Sulfentrazone], the Renilla luciferase signal reads like this: (concentration: 0.01 uM) 1.01; (concentration: 0.1 uM) 1.05; (concentration: 1 uM) 0.889; (concentration: 10 uM) 1.04; (concentration: 100 uM) 1.21.
Consider `CSc1nc(NC(C)C)nc(NC(C)C)n1` [Prometryn], for which the Renilla luciferase signal is, setting by setting: (concentration: 0.01 uM) 1.14; (concentration: 0.1 uM) 1.03; (concentration: 1 uM) 0.973; (concentration: 10 uM) 1.01; (concentration: 100 uM) 0.989.
For `CCOP(=S)(OCC)SCn1c(=O)oc2cc(Cl)ccc21` [Phosalone], the Renilla luciferase signal reads like this: (concentration: 0.01 uM) 0.915; (concentration: 0.1 uM) 1.15; (concentration: 1 uM) 1.1; (concentration: 10 uM) 1.11; (concentration: 100 uM) 0.931.
For `C[n+]1ccc(-c2cc[n+](C)cc2)cc1` [Paraquat], the Renilla luciferase signal by setting is: (concentration: 0.01 uM) 0.802; (concentration: 0.1 uM) 0.782; (concentration: 1 uM) 0.9; (concentration: 10 uM) 0.995; (concentration: 100 uM) 2.18.
As to `C#CC(C)(C)NC(=O)c1cc(Cl)cc(Cl)c1` [Propyzamide], the Renilla luciferase signal (concentration: 0.01 uM) came out at 1.38; the Renilla luciferase signal (concentration: 0.1 uM) was 1.2; the Renilla luciferase signal (concentration: 1 uM) was 1.12; the Renilla luciferase signal (concentration: 10 uM) came out at 1.09; the Renilla luciferase signal (concentration: 100 uM) was determined as 1.72.
In the case of `CCOP(=S)(OCC)OC(Cl)C(Cl)(Cl)Cl` (stereo not given) [Chlorethoxyfos], the Renilla luciferase signal (concentration: 0.01 uM) is 0.648; the Renilla luciferase signal (concentration: 0.1 uM) came to 0.673; the Renilla luciferase signal (concentration: 1 uM) is 0.754; the Renilla luciferase signal (concentration: 10 uM) amounted to 0.769; the Renilla luciferase signal (concentration: 100 uM) was 1.03.
For the compound `CC(C)C1(C)N=C(c2nc3ccccc3cc2C(=O)O)NC1=O` (stereo not given) [Imazaquin], the Renilla luciferase signal (concentration: 0.01 uM) was found to be 1.09; the Renilla luciferase signal (concentration: 0.1 uM) stood at 1.09; the Renilla luciferase signal (concentration: 1 uM) worked out at 1.07; the Renilla luciferase signal (concentration: 10 uM) came to 1.06; the Renilla luciferase signal (concentration: 100 uM) was found to be 1.38.
Consider `Nc1ccc(Cc2ccc(N)cc2)cc1` [4,4'-Methylenedianiline], for which the Renilla luciferase signal was found to be 0.803 (concentration: 0.1 uM), 0.812 (concentration: 1 uM), 0.825 (concentration: 10 uM) and 0.725 (concentration: 100 uM).

The values above are taken from the supplement of paper PMC9254222.
